Hit rate of the full screen: of about 2,500 compounds, about 1,100 (44%) were called active. The set was probably picked from earlier hits. The list shows a part of the results. Values without a mark were called inactive.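 How the source made its calls: active means inhibition above 50% at 4 µM in the single-point screen; inactive means inhibition of 50% or less.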
Assay: blockers of TNF-a NF-kB luciferase induction – cell-based, HEK293T NF-kB-Luc, luminescence, selectivity assay for NOD1/NOD2 signaling inhibitor project, primary screen (AID 1852)
Conditions: TNF-a induced, 14 h, at 4 µM, hits give high values

Row | Compound | inhibition
1 | COc1ccc(CC2(CO)CCN(CC3=Cc4cc(Cl)ccc4OC3)CC2)cc1 | 44%
2 | CC(=O)c1c(C)n(-c2ccccc2)c2ccc(O)cc12 | 68% (active)
3 | O=C(COc1ccc2c(-c3ccccc3)cc(=O)oc2c1)Nc1ccc(CCO)cc1 | 44.2%
4 | CCCc1nc2c(=O)n(C)c(=O)nc-2n(C)n1 | 105% (active)
5 | O=C(Nc1ccccc1)C1=C(c2ccccc2)S(=O)(=O)CCS1(=O)=O | 60.9% (active)
6 | Cc1csc2c(N3CCN(C(=S)Nc4ccc(C(F)(F)F)cc4)CC3)ncnc12 | 78.5% (active)
7 | COc1ccc(NC(=O)/C(Cl)=C(/Cl)S(=O)Cc2ccccc2)cn1 (configuration not stated) | 104% (active)
8 | O=[N+]([O-])c1ccc2ncnc(N3CCN(Cc4ccc5c(c4)OCO5)CC3)c2c1 | 97.2% (active)
9 | COc1ccccc1CNS(=O)(=O)c1ccc2c(c1)N(C(C)=O)CC(C)S2 (configuration not stated) | 35.3%
10 | COc1ccccc1N1CCN(C(=O)C2CCCN(S(=O)(=O)c3ccc4c(c3)oc(=O)n4C)C2)CC1 (configuration not stated) | 19.5%
11 | CCN(CC)C(=O)C1CCCN(C(=O)c2cc(COc3ccc4ncccc4c3)on2)C1 (configuration not stated) | 36%
12 | N#C/C(=C(/O)Cc1cccc2ccccc12)c1nc2ccccc2s1 | 74.8% (active)
13 | Cc1ccc(NC(=O)Nc2cccc([N+](=O)[O-])c2)cc1F | -50.5%
14 | CCOc1ccc(Nc2nc(N)c3ccccc3n2)cc1 | -144%
15 | Cc1c(C#N)c(NC(=O)CCl)n(Cc2cccs2)c1C | 101% (active)
16 | COC(=O)CCn1nnc(-c2ccc(C(C)C)cc2)n1 | 71.7% (active)

Row | Compound | inhibition
17 | CC(/C=C/c1ccccc1)=N/NC(=O)c1cc([N+](=O)[O-])cc([N+](=O)[O-])c1 | 102% (active)
18 | Nc1ncnc(Nc2ccccn2)c1[N+](=O)[O-] | 22.8%
19 | Cc1cc(Cl)c(S(=O)(=O)N2CCSCC2)cc1OCC(=O)NC1CCCCC1 | 44.2%
20 | CCc1nc(N2CCN(C(=O)CCl)CC2)c2c3c(sc2n1)CC(C)CC3 (configuration not stated) | 35.2%
21 | COc1ccc(/C=C2/SC(=S)N(CCC(=O)O)C2=O)cc1 | 36%
22 | CN(C)S(=O)(=O)c1ccc(-c2csc(N/N=C/c3ccco3)n2)cc1 | 99.8% (active)
23 | CCN(CC)S(=O)(=O)c1ccc(N2CCOCC2)c(NC(=O)c2cc([N+](=O)[O-])ccc2Cl)c1 | -28.1%
24 | COc1ccc(-c2cc(=O)oc3cc(O)ccc23)cc1 | 2.6%
25 | CCC1C(=NO)C(CC)C(c2ccccc2)NC1c1ccccc1 (configuration not stated) | 32.5%
26 | Cc1csc2ncnc(N3CCN(C(=S)Nc4ccc(C(F)(F)F)cc4)CC3)c12 | 66.1% (active)
27 | Cc1ccc(CN2CCN(C(=O)c3cccc4ccccc34)CC2)cc1 | 12.3%
28 | Cc1ccc(C(=O)O/N=C(\N)c2ccccn2)c(C)c1 | 61.4% (active)
29 | CCN(CC)S(=O)(=O)c1cccc(NC(=O)Nc2cccc(C(F)(F)F)c2)c1 | 69% (active)
30 | CC(=O)N1CCc2cc(S(=O)(=O)NCc3ccc(C)cc3)ccc21 | 26.3%
31 | Cn1c(=O)[nH]c(=O)c2c1nc([N+](=O)[O-])n2Cc1ccccc1 | 104% (active)
32 | CSC(=S)N/N=C/c1ccc(Br)cc1 | 3.9%

Reference: PubChem BioAssay AID1852 (Sanford-Burnham Center for Chemical Genomics, 2009)
